The results in this text go back to PubChem BioAssay AID1347417 (National Center for Advancing Translational Sciences (NCATS), 2020).

Hit rate of the full screen: of about 120,000 compounds, about 5,300 (4.4%) were called active. Another 22% or so got no clear call; they are omitted. Shown is part of a subset that was picked to be rich in actives. A number with no mark means an inactive call. Calls follow the shape of the dose curve; as a rule, active = well fitted inhibition curve with a large enough effect; inconclusive = small, poorly fitted or top-dose-only effect; inactive = no such curve, though single readings can be large or run the other way.
Potency is read from the fitted curve at half-maximal effect.

The nature of this assay: qHTS Primary assay for Inhibitors of Plasmodium falciparum Dd2 growth in vitro. Also: nearly all actives have a fitted effect of over 65% in size. Particulars: P. falciparum Dd2 growth, SYBR Green, 72 h; series mostly up to 28.9 µM; activity, negative = inhibition: at the top concentration. The source says:
Malaria, a parasitic disease spread to humans through the bite of a Plasmodium infected Anopheles mosquito, continues to be a global health burden affecting millions of people, with an estimated 228 million cases and 405,000 deaths in 2018. Concerns about safety and limitations of current antimalarial treatments strongly emphasize the need to develop new therapeutic options. The scarce number of chemotypes and validated drug targets with efficacy against the liver stage, have hindered development of new antimalarials. To address this, a chemoprophylactic drug discovery effort was conducted through a combined phenotypic high-throughput asexual blood stage and liver stage screen, providing a robust foundation to identify liver-stage active lead chemotypes. Compounds were initially screened against Plasmodium falciparum Dd2 strain parasites using a in vitro SYBRGreen-1 based 72 hr proliferation assay to identify novel chemotypes to advance to liver stage assays. NIH/NCATS Early Translation Branch Assay Submitter (PI): Anton Simeonov Ph.D.
Malaria-vivax Assay Protocol: PROTOCOL TABLE (as described by Inglese et al., 2007) SEQUENCE No. (e.g., 1, 2, 3, etc.); […] (e.g., Cells, Incubation, Reagent, etc.); VALUE; DESCRIPTION SEQUENCE, Parameter, Description 1; Reagent; 3 uL complete malaria growth medium, 1536 TC treated Black clear bottom plate 2; Controls; 23 nL positive control artesunate (300 nM final) to column 1; Neutral control DMSO to columns 2-4 3; Compound; 23 nL of compounds in dose response concentration (29 uM to 0.5 nM final) 4; Reagent; 5 uL malaria infected red blood cells (2.5% hematocrit final, 0.3% parasitemia 5; Time; 72 hours at 37C (5% O2, 5% CO2, 90% N2; 95% Rh) 6; Reagent; 2 uL lysis buffer/SYBRGreen-1, 25 sec shake immediately following dispense 7; Time; ~16 hours at 37C (5% O2, 5% CO2, 90% N2; 95% Rh) 8; Detector; EnVision (PerkinElmer) bottom read at 485/14nm excitation and 535/25 nm emission NOTES (numbers refer to sequence above): 1; Complete Malaria Growth Media: 1X RPMI-1640 w/L-glutamine, 5.5g/L Albumax II, 367 uM Hypoxanthine, 25 mM HEPES, 0.25% Sodium Bicarbonate, 35 uM Gentamicin sulfate 2; Controls were added using the Kalypsis Pintool (Wako USA) equipped with 1536 pinhead 3; Compounds were added in a 7-point, titration with a high final concentration of 29 uM by Pintool from seven inter-plate titrations of library plates and two DMSO control plates at the beginning and end (see Yasgar et al., 2008). 4; Red blood cells infected with Plasmodium falciparum Dd2 parasites were used. 6; Lysis buffer: 20 mM Tris-HCl, 10 mM EDTA, 0.16% Saponin, 1.6% Triton-X, 10X SYBR Green. REFERENCE: Inglese J, Shamu CE, Guy RK. 2007. Reporting data from high-throughput screening of small-molecule libraries. Nat Chem Biol. doi:10.1038/nchembio0807-438 Yasgar A, Shinn P, Jadhav A, Auld D, Michael S, Zheng W, Austin CP, Inglese J, Simeonov A. 2008. Compound Management for Quantitative High-Throughput Screening. J Lab Autom 13:79-89. doi:10.1016/j.jala.2007.12.004
(Quantitative high-throughput screening tests each substance at several concentrations.)
In the case of `Cc1nc(-c2ccc(Cl)cc2)n(Cc2cc(F)cc(F)c2)c(=O)c1CCO`, the “activity, negative = inhibition” value is -10.6% (inactive).
In the case of `CCOc1cccc(CN2CCC3(CC2)CN(C)CC3COC)c1` (stereo unspecified), the Potency is 4.47 µM (active).
With `Cc1ccc2c(c1)N(CC(=O)NCCCN1CCCCC1)C(=O)c1cccnc1O2`, the “activity, negative = inhibition” value is 51.2% (inactive).
For the molecule `C=CCNC(=O)c1cn2c(n1)CN([S+](C)(=O)[O-])CC2`, the activity, negative = inhibition is 51.3% [at 44.1 µM].
Regarding `CCN1c2cc(C(=O)NCc3ccc(OC)cc3OC)ccc2C(=O)N2CCCCCC21` (stereo unspecified), the Potency was 4.47 µM (active).
For the molecule `CCN1CCCC1CNC(=O)CCC1CCN(Cc2ccc(Cl)o2)CC1` (stereo unspecified), the call was inactive.
Turning to `O[C@@H]1C[C@@H](c2nc(Cc3ccc(F)cc3Cl)no2)N(Cc2ncc[nH]2)C1`, the activity, negative = inhibition was -8.76% [at 44.1 µM].
Same read-out and setting: in the case of `COc1ccc(NC(=O)c2ccc3c(c2)N(S(C)(=O)=O)CC3)cc1OC` it was -0.286% (inactive); in that of `Cc1ccc(NC(=O)CC2=C3CCCCC3NC2=O)cc1` (stereo unspecified), 0.61% (inactive).
With `CC(=O)NCCc1ncc(C)n1C1CCCCC1`, the “activity, negative = inhibition” value is -23.6% (inactive).
On to `COc1ccc(-n2nc(C)c([C@H]3C=C[C@@H](OC(=O)Nc4cccc(F)c4)C3)c2C)cc1`, for which the Potency was 10 µM (active).
As to `O=C1OCC2(CCN(Cc3ccc(F)c(Cl)c3)C2)N1Cc1ccccn1` (stereo unspecified), the molecule was called inactive.
With `O=C(c1ccccc1F)N1CC(Oc2cccc(-c3nc(-c4ccccc4)no3)c2)C1`, the activity, negative = inhibition was 36.6% [at 5.79 µM].
In the case of `COc1cccc(CNC(=O)Cn2c(C)cc3nc4n(c(=O)c32)CCCC4)c1`, the result was inactive.
With `Cc1noc(CC2CCOC3(CCN(C(=O)c4ccc(C#N)cc4)CC3)C2)n1` (stereo unspecified), the “activity, negative = inhibition” value is -8.63% (inactive).
Turning to `COCCOCC(=O)N1CCC2(CC1)NCCc1c2[nH]c2ccccc12`, the “activity, negative = inhibition” value is -26.8% (inactive).
Consider `NCC(=O)N1Cc2ccccc2CC2(CCCCN2CC2CCOCC2)C1` (stereo unspecified), for which the “activity, negative = inhibition” value is -17.2% (inactive).
Regarding `Cc1cc(C)cc(NC(=O)Cn2nc3n(c2=O)CCCC3)c1`, the molecule was called inactive.
In the case of `COc1cccc(NC(=O)C(=O)NCC(c2ccc3c(c2)OCO3)N2CCN(C)CC2)c1` (stereo unspecified), the Potency is 7.94 µM (active).
Turning to `Cn1cc(CNC(=O)C[C@@H]2C[C@H]3O[C@H](CNC(=O)Nc4cccs4)[C@@H](O)[C@H]3O2)cn1`, the call was inactive.
With `COc1ccc(CNC(=O)c2ccc3c(O)c(S(=O)(=O)c4ccccc4)c(=O)[nH]c3c2)cc1`, the molecule was classed as inactive.
Turning to `Cc1cccc(-n2ncc(C(=O)N3CCC(C)CC3)c2C2CCN(C(=O)OC(C)(C)C)CC2)c1`, the “activity, negative = inhibition” value was 29.1% (inactive).
Regarding `O=C(c1ccc(C(F)(F)F)cc1)N1CCc2nc(C3CC3)nc(-c3ccc(Cl)cc3)c2C1`, the “activity, negative = inhibition” value was -11.2% (inactive).
Take `OCc1ccc(-c2cc(-c3cccnc3)c3cncn3c2)cc1`: the “activity, negative = inhibition” value is -25% [at 44.1 µM] (inactive).
On to `Cc1ccc(C2=NC3(CCN(C(=O)c4ccc(C#N)cc4)CC3)ON2)cc1`, for which the Potency is 4.47 µM (active).
Take `O=C(Cc1cccc(F)c1)NC1CCN(c2cc(C(F)(F)F)ncn2)CC1`: the “activity, negative = inhibition” value was -19.3% (inactive).
Take `NS(=O)(=O)c1ccc(NC(=O)COc2ccc(S(=O)(=O)NC3CCCCC3)cc2)cc1`: the “activity, negative = inhibition” value was 7.37% (inactive).
Same read-out and setting: in the case of `COc1ccc(N2CCC(NC(=O)c3ccc(N(C)C)cc3)C2=O)cc1` (stereo unspecified) it was -12% (inactive); in that of `O=C(O)CN1CC2(CCC1=O)CCN(C(=O)C1CNC(=O)C1)CC2` (stereo unspecified), -11.9% (inactive).
Consider `Cc1c(Cl)cccc1NC(=O)C1CCCN(c2ncnc3onc(C)c23)C1` (stereo unspecified), for which the molecule was classed as inactive.
With `COc1ccc(Cn2cc(C(=O)c3ccc(C)cc3)c(=O)c3cc(OC)c(OC)cc32)cc1`, the Potency is 12.6 µM (active).
In the case of `CC(C)CC(=O)NCC(c1ccc2c(c1)OCO2)N1CCN(c2ccc(F)cc2)CC1` (stereo unspecified), the Potency is 10 µM (active).
Regarding `O=C(NCc1ccco1)[C@@H]1Cc2nc[nH]c2CN1CCCc1ccccc1`, the Potency is 7.94 µM (active).
Turning to `COc1ccccc1Oc1ncccc1CNC(=O)c1ccc2n[nH]nc2c1`, the “activity, negative = inhibition” value is 13.3% (inactive).
Take `Cc1nn2c(c1-c1ccnn1C(C)C)N(CC1CCOCC1)CCC2`: the “activity, negative = inhibition” value is -17% [at 44.1 µM] (inactive).
For the molecule `CCS(=O)(=O)N1CCCN(C(=O)C2CC2)C(c2ccccc2)CC(=O)NCC1` (stereo unspecified), the “activity, negative = inhibition” value is 2.09% (inactive).
On to `O=C(c1cnc[nH]1)N1C[C@@H](COCC2CC2)[C@H](c2ccccn2)C1`, for which the “activity, negative = inhibition” value was -19.5% (inactive).
Turning to `COc1cc(C(=O)N2CCC(Cc3nc(-c4ccccc4)no3)CC2)cc(OC)c1OC`, the “activity, negative = inhibition” value is -20.4% (inactive).
On to `Cc1nn2c(c1-c1ccccc1N1CCCC1)N(C(=O)c1ccn(C)n1)CCC2`, for which the “outcome” value is “inactive [at 44.1 µM]”.
On to `Cc1c(C(=O)N2CCn3nc(C(O)CO)cc3C2)sc2ccccc12` (stereo unspecified), for which the “activity, negative = inhibition” value is -5.26% (inactive).
Consider `Cc1ccc(Cl)cc1N(C)C(=O)C1CCCN(c2ncnc3onc(-c4ccc(F)cc4)c23)C1` (stereo unspecified), for which the Potency is 8.91 µM (active).
With `O=c1cc(N2CCOCC2)cnn1Cc1cc(C(F)(F)F)ccc1F`, the “activity, negative = inhibition” value is -13.2% (inactive).
For the molecule `CC(C)Oc1cccc(-c2n[nH]c3c2CC(=O)N(Cc2ccccc2)C3)c1`, the “outcome” value is “inactive [at 44.1 µM]”.
For `Cc1noc(C)c1-c1cc2cc(CNC3CCOCC3)oc2c(NC2CCN(C)CC2)n1`, the “activity, negative = inhibition” value is -7.72% [at 44.1 µM] (inactive).
Regarding `CCC(O)c1cc2n(n1)CCN(C(=O)c1cnc(C)nc1-c1ccccc1)C2` (stereo unspecified), the result was inactive.
With `CCCCNC(=O)C1CCN(C(=O)c2nnn3c2COC(c2ccc(C)cc2)C3)CC1` (stereo unspecified), the call was inactive.
On to `Cc1ccccc1C(=O)N[C@@H]1CN(c2ncccn2)C[C@H]1CO`, for which the “activity, negative = inhibition” value is 15.2% (inactive).
In the case of `Cc1noc(-c2ccco2)c1C(=O)NC(C)c1ccccc1` (stereo unspecified), the “activity, negative = inhibition” value is -24.3% (inactive).
Same read-out and setting: in the case of `O=C(c1ccccc1F)N1CCCC2(C1)C(=NC1CCCCC1)NC(=O)N2c1cc(F)cc(F)c1` (stereo unspecified) it was -4.93% (inactive).
Regarding `O=[S+]([O-])(c1ccccc1)N1CC2(CCCCN2Cc2cccnc2)Cc2ccccc21` (stereo unspecified), the Potency was 8.91 µM (active).
For the molecule `Cc1ccc(S(=O)(=O)NC2(C(F)(F)F)NC(=O)N(CCc3ccccc3)C2=O)cc1` (stereo unspecified), the “activity, negative = inhibition” value was 12% (inactive).
